Results on 44 sequences are retold here after paper PMC7819943, “Rice protein-binding microarrays: a tool to detect cis-acting elements near promoter regions in rice”.

Over roughly 68,000 sequences, “fluorescence intensity (a.u.)” has its median near 9,100; the highest 2% begin near 16,000. This is one part of a sample in which the highest values are shown more often than they occur.

Sequence of OsWRKY34 (Q0JBA9 entry or part of it): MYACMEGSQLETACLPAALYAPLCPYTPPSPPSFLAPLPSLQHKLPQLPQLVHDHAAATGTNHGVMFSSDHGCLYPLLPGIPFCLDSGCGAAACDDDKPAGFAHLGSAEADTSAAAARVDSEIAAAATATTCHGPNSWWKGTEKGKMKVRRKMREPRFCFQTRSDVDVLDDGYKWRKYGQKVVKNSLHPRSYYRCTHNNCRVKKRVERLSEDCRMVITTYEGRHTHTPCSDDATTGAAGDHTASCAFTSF

The experiment concerns the target OsWRKY34 (Oryza sativa, UniProt Q0JBA9 1-250). Briefly: protein-binding microarray (RPBM); PBS, 2% BSA, 51.3 ng/ul salmon testes DNA, 50 uM zinc acetate, 200 nM TF, 25 C, 1 h; high values mean tight binding. The note with it: protein: recombinant; tags: N-terminal polyhistidine and DsRed monomer fusion (pET32a); label: CyDye5-dUTP incorporated in the synthesized complementary strand; 3' TTTTT single-stranded linker to array surface; dsDNA, one strand shown. The method in brief: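 In PBS with 2% BSA, salmon testes DNA and 50 µM zinc acetate, 200 nM protein was incubated on a custom Agilent array at 25 °C for 1 h and then washed off. The array had been made double-stranded by primer extension with Cy5-dUTP and blocked with 2% BSA. The proteins were transcription factors fused N-terminally to polyhistidine and DsRed, expressed in E. coli BL21-CodonPlus and purified on Ni–NTA. The binding signal is per-feature fluorescence intensity (arbitrary units) from an Axon 4000B scanner.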
Consider “ACCGTTGACTTTTTAGCACATGATTGATCGTTCGTTTTATCGGAGTCACCTAGTGCAG”, for which the binding signal is 33800 fluorescence intensity (a.u.).

With “ATATTGGTGGGCGCGGATTTTAATAGGTGGGCGGTGGATTCGGAGTCACCTAGTGCAG”, the binding signal is 8430 fluorescence intensity (a.u.). In the case of “CTCTAATTTTCTTTGCGTGTTCCATCATCAATATGGTATTCGGAGTCACCTAGTGCAG”, the binding signal is 10700 fluorescence intensity (a.u.). Turning to “TATTGACTTTGGTCAAAGTCAAACTGTTTTAAATTTCACTCGGAGTCACCTAGTGCAG”, the binding signal was 10500 fluorescence intensity (a.u.).

For the sequence “GCGATCTTCGCGGCTTCACCATCATACCTGCAACTGCAACCGGAGTCACCTAGTGCAG”, the binding signal is 8220 fluorescence intensity (a.u.). Consider “TGCAAGCTCCGCCGTTTGTGTGTAATGGGGTTTCCCAAATCGGAGTCACCTAGTGCAG”, for which the binding signal is 8230 fluorescence intensity (a.u.). For “TAACATTGATTGTTATGTCACTTGTCTGTGGATCAACTCTCGGAGTCACCTAGTGCAG”, the binding signal is 9060 fluorescence intensity (a.u.). Take “TGCCTGGCACCGTCCCCATCGCCGGCCGCCTCCGCCTCCGCGGAGTCACCTAGTGCAG”: the binding signal was 11300 fluorescence intensity (a.u.).

Take “GTTTATTTGGGTTCTCTTATGTGTTGGTGTGTCGATGACCCGGAGTCACCTAGTGCAG”: the binding signal is 8940 fluorescence intensity (a.u.). As for “ATGGAGGCGGTGGTCGGAGGTGGCAGACGATGCTCGGGGACGGAGTCACCTAGTGCAG”, the binding signal is 8040 fluorescence intensity (a.u.).

“TTCTTCACCGTTTTGTTTTCTCTGCGCCTCAAATTTCCTTCGGAGTCACCTAGTGCAG”: the binding signal is 12000 fluorescence intensity (a.u.).

As for “ACCCGTCTCTCTTTCTTTCTTTCTCTCTCTCCTGTGTTTTCGGAGTCACCTAGTGCAG”, the binding signal is 8600 fluorescence intensity (a.u.). The value for “GAAAAATTGTCCCTTTTTATTTGGGAGGGGAGGGAGGAGGCGGAGTCACCTAGTGCAG” was 17100 fluorescence intensity (a.u.); that for “CCTTACCGTACAAGGGAGGAGGAGGTGGTGGTGGTGGAGGCGGAGTCACCTAGTGCAG” was 13000 fluorescence intensity (a.u.); that for “TAATGTATGACGTCGTTGACTTTTTGTTAAACGTTTGATCCGGAGTCACCTAGTGCAG” was 15600 fluorescence intensity (a.u.).

As to “TTTCGACTAACGTTTGACCATTCGTTTTATTCAAAATTTTCGGAGTCACCTAGTGCAG”, the binding signal is 8880 fluorescence intensity (a.u.). With “TGTTTGACATCGTTGACTTTTTAACACATGTTTCACTGTTCGGAGTCACCTAGTGCAG”, the binding signal was 36000 fluorescence intensity (a.u.). As to “CATCTGTTTCTGAATATTTGACGCCGTTGACTTTTTAAAACGGAGTCACCTAGTGCAG”, the binding signal is 19600 fluorescence intensity (a.u.). For the sequence “ATTACCCTAATCATCATTCATTCATGTATAGCTCATCCTACGGAGTCACCTAGTGCAG”, the binding signal is 8810 fluorescence intensity (a.u.). As to “TAAAACGAATGGTCAAACGTTGGTCGAAAAGTCAACGGCGCGGAGTCACCTAGTGCAG”, the binding signal was 14400 fluorescence intensity (a.u.). Take “CGAGGTTCTTTGCTTCATACTTTTTTTTGGTGTTCTACTTCGGAGTCACCTAGTGCAG”: the binding signal is 11200 fluorescence intensity (a.u.).

In the case of “ATATTTGACGCCGTTGACTTTTTTAAACATGTTTGACCGTCGGAGTCACCTAGTGCAG”, the binding signal was 44400 fluorescence intensity (a.u.). On to “TTTGGGTTGTGCTTAGGTTTCCTTCTCGGGCTTTGTTGTACGGAGTCACCTAGTGCAG”, for which the binding signal was 18700 fluorescence intensity (a.u.). Consider “TTGTCAGTTTTCTCTAAACCACAGTAATTAGTCAGTTTCACGGAGTCACCTAGTGCAG”, for which the binding signal is 8420 fluorescence intensity (a.u.). Regarding “GTGGGTGGTTGGTGGTGGTGGTGGTGGTGGTGATCTTTGGCGGAGTCACCTAGTGCAG”, the binding signal is 23900 fluorescence intensity (a.u.). As for “TTAAATGAGTGTTGACTTTTCGTATAACGTTTGACCATTTCGGAGTCACCTAGTGCAG”, the binding signal was 14600 fluorescence intensity (a.u.). Turning to “TTATGAGGGTAAGTTTGTATTTGTCATATTTGGGTTGCTACGGAGTCACCTAGTGCAG”, the binding signal was 8110 fluorescence intensity (a.u.). Regarding “ATGGGTTGGTAGAGGGGAGGGAACGCGCGACGGTGGCGAGCGGAGTCACCTAGTGCAG”, the binding signal was 8740 fluorescence intensity (a.u.). Take “CATATCTAACTTTTGACCATCCGTTTTATTTAAAAAAATACGGAGTCACCTAGTGCAG”: the binding signal is 8310 fluorescence intensity (a.u.). On to “AAACATGTTTAAAAAAGTCAACGGCGTCAAACATTTAGGGCGGAGTCACCTAGTGCAG”, for which the binding signal was 13800 fluorescence intensity (a.u.). “TAGCGTCGTTGACTTTTGAACACATTTTTATCATTTAAATCGGAGTCACCTAGTGCAG”: the binding signal was 22400 fluorescence intensity (a.u.). Consider “CCTGCCGTTTTCTTTTTCTTTTTCTTTCCTTTTCCTTTTTCGGAGTCACCTAGTGCAG”, for which the binding signal was 17000 fluorescence intensity (a.u.).

With “CCTCATCCCGTCCAGCGTTCACCCGACGTCGCCCGTCGCACGGAGTCACCTAGTGCAG”, the binding signal is 10500 fluorescence intensity (a.u.). The value for “GCCGGAGTCCATCGCCCTACATTGCCCACCAACCGCACGCCGGAGTCACCTAGTGCAG” was 10200 fluorescence intensity (a.u.); that for “TACTACCTCCGTTTTTAATAGATGACGCCGTTGACTTTTTCGGAGTCACCTAGTGCAG” was 23700 fluorescence intensity (a.u.); that for “TGTTTTGTGGGGAGGGGTGTACATATACAACTTAGTACTCCGGAGTCACCTAGTGCAG” was 20300 fluorescence intensity (a.u.). For the sequence “GTTCTGGTTGGGATCGATTTCTTCTTCCCCTTTGTTGCTTCGGAGTCACCTAGTGCAG”, the binding signal is 9700 fluorescence intensity (a.u.). The value for “GAAGCTTCGGGAGTGGTGGTGGGTTGCGGCCGTGCGGCTCCGGAGTCACCTAGTGCAG” was 10900 fluorescence intensity (a.u.).

In the case of “ATGCCGTTGACTTTTTAAAATATATTTGACCATTTCCTATCGGAGTCACCTAGTGCAG”, the binding signal is 21700 fluorescence intensity (a.u.). The value for “GATCGTGGAATTAATTCCACCTTAGTTGTTATGGGCGGGTCGGAGTCACCTAGTGCAG” was 11400 fluorescence intensity (a.u.). On to “ATTCTGTAACCCGCTGCGGGCAACGGCCGGACGTGCAATCCGGAGTCACCTAGTGCAG”, for which the binding signal was 9630 fluorescence intensity (a.u.). Take “AAATCTTGGGTTTATGTGGGCGACGATGTCGGTTTGGAAACGGAGTCACCTAGTGCAG”: the binding signal was 8060 fluorescence intensity (a.u.).

On to “TCCATCGCGCGTCGTCTCCACCTTTGTTGCTTGTGCCACCCGGAGTCACCTAGTGCAG”, for which the binding signal was 10200 fluorescence intensity (a.u.). “TAATATTTCTTGCGGTGGGTTGGATTGATATCGATTGTTTCGGAGTCACCTAGTGCAG”: the binding signal is 17600 fluorescence intensity (a.u.).
